Sampled rows, rich in hits. Any-hit rate of the full collection: about 19%.
HT1080-NT tox: kills 2HG-producing HT-1080-NT fibrosarcoma cells; AID 686970; actives 1.6% (n = 360,000); Potency, µM (top dose mostly 46.1 µM), inactives show at the top dose activity, negative = less viability, usual class: cytotoxic; HT-1080-NT fibrosarcoma viability, CellTiter-Glo ATP luminescence, 48 h;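 note: NT is the 2HG producing partner of a matched IDH1 knockdown line; potency is the fitted concentration of half-maximal effect; 0% = DMSO-treated cells and -100% = media-only wells without cells; nearly all actives have a fitted effect of over 55% in size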
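Fibrosarcoma NT cells, 750 per well in 5% FBS RPMI, were exposed to compound for 48 hours. Viability: CellTiter-Glo luminescence.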
IL-1B inflam inh: blocks inflammasome-driven IL-1 beta release; THP-1 LPS/ATP IL-1B secretion, AlphaLISA, 16 h; hits give low values; activity change, % at 57.5 µM; actives 4.7% (n = 360,000); AID 743279; in the data active = activity change below about -50%; inconclusive = mostly about -30% to -49%
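THP-1 cells pretreated 1 hr with compounds (up to 57.5 uM final), then stimulated with LPS (250 ng/mL final) plus ATP (1.25 mM final); secreted IL-1B measured by AlphaLISA after 16 hr, decreased signal indicating inhibition.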
HT1080 IDH1KD tx: HT-1080 IDH1 knockdown cell toxicity (counter line) | actives 2% (n = 360,000) | Potency, µM (doses to about 46.1 µM), inactives show at the top dose activity, negative = toxicity, usual class: cytotoxic | HT-1080 IDH1 knockdown viability, ATP luminescence, 48 h;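 note: potency is the fitted concentration of half-maximal effect; 0% = DMSO wells and -100% = cell-free medium wells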
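Luminescent ATP read-out (CellTiter-Glo, 10 min at room temperature) after 48 h compound exposure at 37 °C gave viability of IDH1-knockdown HT-1080 cells. Activity was normalised to DMSO and cell-free wells, then fitted as concentration-response curves.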
DT40 TDP1 CPT: DT40-hTDP1 cell growth loss with CPT. AID 686979. chicken DT40 Tdp1-/-;hTDP1 cells + 20 nM CPT, ATP luminescence, 48 h. actives 12% (n = 420,000). Potency, µM (doses to about 46.2 µM), without a hit: at the highest dose activity change, negative = growth inhibition, hits mostly inhibitors; note: potency is the fitted concentration of half-maximal effect; nearly all actives have a fitted effect of over 55% in size
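Cell growth measured by CellTiter-Glo luminescence after a minimum 48 h, 37 C compound exposure with 20 nM CPT in Tdp1-knockout DT40 cells stably expressing hTDP1, seeded 400/well; qHTS titration format.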
DT40 TDP1 no CPT: qHTS for Inhibitors of human tyrosyl-DNA phosphodiesterase 1 (TDP1): qHTS in cells in absence of CPT; DT40 Tdp1-/- hTDP1 cells, no CPT, ATP luminescence, 48 h; Potency, µM (series often up to 46.2 µM), inactives show at the highest dose activity change, negative = growth inhibition, actives largely listed as inhibitors; actives 15% (n = 420,000); AID 686978, 2013; note: potency is the fitted concentration of half-maximal effect; nearly all actives have a fitted effect of over 55% in size
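Readout: luminescence from CellTiter-Glo after 30 min in the dark at RT. Cells: DT40 Tdp1-/- with stable hTDP1, 400/well. Exposure: compounds alone, ≥48 hr, 37 °C.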
Starred values were filed as active, the others as inactive; i = inactive; u = inconclusive; x = no result given; ! = not confirmed by another sample. Unless noted, calls come from the whole dose curve; as a rule, active = well fitted curve in the direction sought with a large enough effect; inconclusive = small, poorly fitted or top-dose-only effect, or another doubt; inactive = no such curve, though single readings can be large; an effect the other way counts as inactive or inconclusive. Unless noted, % is set by controls: 0 for no effect and ±100 for the full control effect.

SMILES	HT1080-NT tox	IL-1B inflam inh	HT1080 IDH1KD tx	DT40 TDP1 CPT	DT40 TDP1 no CPT
N#CCc1cccnc1Sc1ccc(Cl)cc1	5%	1	3%	u	-42%
COc1ccccc1NC(=O)CN1CCC(C(=O)c2ccc(F)cc2)CC1	1%	17	-4%	u	u
Cc1ccc(S(=O)(=O)N2CCCN(S(=O)(=O)c3ccc4c(c3)OCCO4)CC2)cc1	-17%	-23	2%	11µM*	11µM*
S=C(NNc1cccc(Cl)c1)NC1CCCCC1	u	-108*	15µM*	u	u
CCCCC(C)(O)C/C=C/[C@H]1[C@H](O)CC(=O)[C@@H]1CCCCCCC(=O)OC (some centres not stated)	x	x	x	u	1.5µM*
COc1ccc(-c2nc(CCNC(=O)Cc3ccc(F)cc3)cs2)cc1	x	x	x	15µM*	18µM*
COC(=O)[C@]1(C)CCC[C@]2(C)c3ccc(C(C)C)cc3C(=O)CC12 (some centres not stated)	x	x	x	u	23µM*
COc1ccc(OC)c(Nc2nc(N)c([N+](=O)[O-])c(NC3CCCCC3)n2)c1	21%	14	10%	8.2µM*	u
O=c1c2ccccc2oc2ccc(NCCCN3CCOCC3)cc12	-2%	-53*	-12%	u	-23%
Nc1c(C(=O)Nc2ccc(OC(F)(F)F)cc2)sc2nc(-c3ccncc3)ccc12	x	x	x	10µM*	6.5µM*
COc1ccc(-c2cc(C(F)(F)F)nc(-n3ccnc3C)n2)cc1	-1%	0	-2%	u	21µM*
Cc1oc(-c2ccc(Cl)cc2)nc1CS(=O)CC(=O)NCc1ccccc1 (configuration not stated)	-6%	-30	0%	-6%	19%
O=C(Nc1c(C(=O)Nc2cccc(F)c2)oc2ccccc12)c1cc2ccccc2o1	x	x	x	18µM*	15µM*
Cc1cc(C)cc(NC(=O)CCS(=O)(=O)c2ccc3nc(C)sc3c2)c1	x	x	x	3%	0%
COc1ccc2[nH]cc(CCNc3ccnc(-c4ccc(N(C)C)cc4)n3)c2c1	x	x	x	1µM*	0.92µM*
O=C(N/N=C/c1cccc(O)c1)c1ccc(COc2cccc3cccnc23)cc1	-15%	-5	-5%	-30%	u
C[C@H]1CN([C@@H](C)CO)C(=O)Cc2cc(NS(C)(=O)=O)ccc2O[C@@H]1CN(C)Cc1ccc(Cl)c(Cl)c1	u	u	-18%	u	-26%
CN(C(=O)COc1ccccc1)c1nc(-c2ccc(F)cc2)cs1	10%	-15	10%	-5%	5%
c1ccc(Nc2nc(N3CCCCC3)nc(N3CCCCC3)n2)cc1	u	-11	u	u	u
Cc1ccc(N(C(C)C(=O)Nc2cc(Cl)ccc2Oc2ccccc2)S(C)(=O)=O)cc1 (configuration not stated)	u	-69*	-5%	u	u
Cc1cc(-c2cc(C(=O)NCc3ccccc3)on2)nc(S(C)(=O)=O)n1	u	-103*	u	7.3µM*	5.8µM*
NC(=O)C1CCN(C(=O)CCSCc2ccc(Cl)c(Cl)c2)CC1	3%	-3	-5%	7%	-20%
CCOc1ccccc1NC(=O)COC(=O)/C=C/c1cccs1	1%	-17	-1%	-18%	18µM*
Cc1cnc(CNc2ccnc(-c3cccc(C#N)c3)n2)cn1	x	x	x	8%	7%
CCOc1ccccc1NC(=O)CN1CCC(NC(=O)Nc2ccccc2)CC1	3%	16	-5%	u	u
SMILES	HT1080-NT tox	IL-1B inflam inh	HT1080 IDH1KD tx	DT40 TDP1 CPT	DT40 TDP1 no CPT
CN(CC(=O)Nc1ccc(Cl)c(Cl)c1)CC(=O)Nc1ccc2c(c1)OCO2	-19%	-57*	-14%	u	4%
Cc1ccc(-c2nc(CSCC(=O)NCCCN3CCOCC3)c(C)o2)cc1	-6%	-17	-7%	-1%	9%
CC(CNC(=O)CCn1c(=O)c2cccn2c2ccc(F)cc21)c1ccccc1 (configuration not stated)	0%	0	3%	13µM*!	u
Cc1ccc2c(c1)Oc1ccc(NC(=O)CCl)cc1C(=O)N2	3.7µM*	-100*	2.9µM*	2.6µM*	2.3µM*
COc1ccc(N2CC(NC(=O)Cc3cccs3)CC2=O)cc1 (configuration not stated)	x	x	x	-6%	-4%
Cc1cc(-c2ccc(S(=O)(=O)Nc3ccccc3C)cc2)on1	x	x	x	5.2µM*	4.6µM*
CSc1ccc(CN2CCC(Oc3cccc(C(=O)N4CCCC4)c3)CC2)cc1	-4%	0	4%	21µM*	18µM*
CS(=O)(=O)N(CC(=O)Nc1ccc(CC#N)cc1)c1ccc(C23CC4CC(CC(C4)C2)C3)cc1	u	u	10µM*	u	16µM*
C[C@]12C(=O)N(c3ccc(F)cc3)C(=O)N1[C@@H]1c3ccccc3OC[C@@H]1[C@H]2c1ccccc1	0%	-10	-23%	u	18µM*
Cc1ccc(-c2csc3ncnc(NCCN4CCOCC4)c23)cc1	-28%	-65*	-20%	u	23µM*
Cc1ccc(NC(=O)CN2CCC(NC(=O)c3ccccc3F)CC2)cc1C	9%	-23	0%	u	-18%
S=C(NCCCn1ccnc1)Nc1cccc(Cl)c1	13%	15	10%	-3%	-12%
CC(C)Cc1ccc(S(=O)(=O)Nc2ccccn2)cc1	-6%	13	-10%	-9%	-14%
Cc1cc2cc(CNC(=O)Cc3cccs3)ccc2n1C	6%	-3	-1%	8.2µM*	u

Screening results: PubChem BioAssay, National Center for Advancing Translational Sciences (NCATS)
